Experiment [1] has as its system Plasmodium falciparum Sir2 (PF13_0152, Sir2A). As to the kind of experiment: Plasmodium falciparum Sir2A binding compounds – biochemical, small-molecule microarray, 635 nm fluorescence, primary screen (AID 1098).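 Also: score merges spot fluorescence intensity with its signal-to-noise ratio.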 Conditions: fluorescence 635 nm, higher = more signal.
Experiment [2] in a line: probe aDKK1 binding to arrayed compounds – biochemical, biotinylated probe, 635/667 nm fluorescence, primary screen (AID 1099).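 Also: score merges 667nm spot fluorescence with signal to noise across triplicate slides; reference of the scale not given here.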 Particulars: small-molecule microarray, higher = more signal.
Experiment [3] can be described thus: probe aCHRDL2 binding to arrayed compounds – biochemical, biotinylated probe, 635/667 nm fluorescence, primary screen (AID 1100). Conditions: small-molecule microarray, higher = more signal.
Experiment [4] can be described thus: change in splice reporter luminescence, either direction, cell-based, HEK293, spliceosome inhibition project, primary screen (AID 1101).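 Also: HEK293 cells carrying a splicing-competent luciferase reporter gene; test concentration not given here.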 Particulars: HEK293 splicing luciferase reporter, 24 h, higher = more signal, called active from +8 up or from −8 down. For orientation: A reporter such as luciferase makes a cellular process visible.
The target of experiment [5] is Fibroblast growth factor 10 (Homo sapiens) (UniProt O15520). As to the kind of experiment: compounds binding fibroblast growth factor 10 – biochemical, small-molecule microarray, 635 nm fluorescence, primary screen (AID 1102). Conditions: FGF10 binding, fluorescence 635 nm, higher = more signal.
Chain of Fibroblast growth factor 10 (Homo sapiens) (O15520 whole entry, looked up): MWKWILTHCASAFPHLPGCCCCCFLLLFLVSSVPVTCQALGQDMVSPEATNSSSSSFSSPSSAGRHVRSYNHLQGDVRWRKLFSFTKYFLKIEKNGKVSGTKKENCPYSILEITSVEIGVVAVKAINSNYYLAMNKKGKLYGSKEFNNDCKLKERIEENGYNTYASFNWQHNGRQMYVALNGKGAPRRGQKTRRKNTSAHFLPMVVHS
Experiment [6] concerns glycogen synthase kinase-3 (GSK3A per assay name; protocol says GSK3B). As to the kind of experiment: compounds binding glycogen synthase kinase-3 – biochemical, small-molecule microarray, 635 nm fluorescence, GSK3A, primary screen (AID 1103). Also: the record names both GSK3A and GSK3B. Particulars: fluorescence 635 nm, higher = more signal.
Experiment [7] deals with Epidermal growth factor receptor (Homo sapiens) (UniProt P00533). In words: compounds binding epidermal growth factor receptor – biochemical, small-molecule microarray, 635 nm fluorescence, primary screen (AID 1104).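 Also: score merges 667 nm emission intensity with spot signal to noise over triplicate slides.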 Particulars: EGFR binding, higher = more signal.
Chain of Epidermal growth factor receptor (Homo sapiens) (P00533 whole entry, looked up): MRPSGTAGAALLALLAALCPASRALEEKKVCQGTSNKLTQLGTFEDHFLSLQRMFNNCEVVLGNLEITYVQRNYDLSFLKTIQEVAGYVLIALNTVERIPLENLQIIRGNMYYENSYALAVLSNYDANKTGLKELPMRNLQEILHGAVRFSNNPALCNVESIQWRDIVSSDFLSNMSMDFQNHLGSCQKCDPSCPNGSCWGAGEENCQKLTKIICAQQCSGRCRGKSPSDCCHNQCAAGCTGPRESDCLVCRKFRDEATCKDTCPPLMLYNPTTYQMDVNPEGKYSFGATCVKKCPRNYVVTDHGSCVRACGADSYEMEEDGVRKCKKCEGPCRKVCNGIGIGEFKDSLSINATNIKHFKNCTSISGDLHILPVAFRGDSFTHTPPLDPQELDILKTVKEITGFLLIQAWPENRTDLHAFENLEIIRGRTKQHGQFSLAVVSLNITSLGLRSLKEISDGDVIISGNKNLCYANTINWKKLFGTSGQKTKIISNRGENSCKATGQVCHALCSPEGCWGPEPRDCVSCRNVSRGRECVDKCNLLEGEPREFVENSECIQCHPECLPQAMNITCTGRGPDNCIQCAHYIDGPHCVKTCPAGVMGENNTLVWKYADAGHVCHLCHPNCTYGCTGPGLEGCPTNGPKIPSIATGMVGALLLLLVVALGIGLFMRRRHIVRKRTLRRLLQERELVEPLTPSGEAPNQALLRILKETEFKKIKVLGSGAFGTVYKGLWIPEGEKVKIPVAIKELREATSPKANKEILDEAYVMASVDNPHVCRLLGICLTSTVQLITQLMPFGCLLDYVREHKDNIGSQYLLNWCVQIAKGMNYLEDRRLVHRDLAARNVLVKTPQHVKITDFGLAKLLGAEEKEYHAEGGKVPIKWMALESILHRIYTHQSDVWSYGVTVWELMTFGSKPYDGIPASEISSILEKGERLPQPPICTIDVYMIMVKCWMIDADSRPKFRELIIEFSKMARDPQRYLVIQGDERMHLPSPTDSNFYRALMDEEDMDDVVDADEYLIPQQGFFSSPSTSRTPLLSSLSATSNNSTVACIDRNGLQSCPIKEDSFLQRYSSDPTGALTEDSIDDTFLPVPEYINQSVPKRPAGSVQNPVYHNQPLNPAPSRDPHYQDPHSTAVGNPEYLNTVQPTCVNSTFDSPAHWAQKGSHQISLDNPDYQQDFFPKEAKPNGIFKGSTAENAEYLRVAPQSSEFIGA
The target in experiment [8] is Follistatin-related protein 3 (Homo sapiens) (UniProt O95633). As to the kind of experiment: compounds binding follistatin-related protein 3 – biochemical, small-molecule microarray, 635 nm fluorescence, primary screen (AID 1105).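 Also: score merges emission near 667 nm and signal to noise per printed spot across three slides.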 Conditions: FSTL3 binding, higher = more signal.
Chain of Follistatin-related protein 3 (Homo sapiens) (O95633 whole entry, looked up): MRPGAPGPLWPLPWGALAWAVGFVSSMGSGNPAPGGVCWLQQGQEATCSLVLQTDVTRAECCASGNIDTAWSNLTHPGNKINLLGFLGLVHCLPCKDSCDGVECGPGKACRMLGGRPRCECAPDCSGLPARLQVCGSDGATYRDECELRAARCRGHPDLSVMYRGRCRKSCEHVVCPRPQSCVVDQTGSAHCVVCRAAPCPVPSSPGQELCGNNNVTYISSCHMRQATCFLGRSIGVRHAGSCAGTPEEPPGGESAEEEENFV
The target of experiment [9] is Dickkopf-related protein 1 (Homo sapiens) (UniProt O94907). As to the kind of experiment: small molecules binding DKK1 protein – biochemical, small-molecule microarray, 635 nm fluorescence scan, primary screen (AID 1106).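 Also: score merges emission near 667 nm with signal to noise over three replicate slides.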 Particulars: higher = more signal.
Chain of Dickkopf-related protein 1 (Homo sapiens) (O94907 whole entry, looked up): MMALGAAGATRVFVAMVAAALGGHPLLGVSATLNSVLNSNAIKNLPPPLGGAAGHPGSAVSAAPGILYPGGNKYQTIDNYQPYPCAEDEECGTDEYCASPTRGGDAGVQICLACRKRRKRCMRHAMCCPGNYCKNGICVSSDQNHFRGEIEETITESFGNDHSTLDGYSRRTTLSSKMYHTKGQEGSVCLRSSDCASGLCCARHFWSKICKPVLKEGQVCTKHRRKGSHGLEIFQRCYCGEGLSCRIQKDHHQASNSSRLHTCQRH
Experiment [10] concerns Inhibin beta A chain (activin A). In words: small molecules binding activin A – biochemical, small-molecule microarray, 635 nm fluorescence scan, primary screen (AID 1107).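 Also: mouse activin A protein probed at 4.33 µg/mL on printed slides; score merges bound-protein fluorescence near 667 nm with spot signal-to-noise.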 Conditions: INHBA, higher = more signal.

The source made the active and inactive calls.

Take `COCCCNC(=O)[C@@]1(Cc2ccccc2CN=[N+]=[N-])N=C(c2ccc(OCCCO)cc2)O[C@H]1c1ccccc1`: the composite z-score was 1.06 in experiment [1]; 0.432 in experiment [2]; 0.825 in experiment [3]; 1.31 in [5]; 0.235 in experiment [6]; -0.331 in [7]. Moreover, the composite z-score in experiment [8] was 0.561; in experiment [9] it was -0.497; in experiment [10] it was 0.31. The z-score in experiment [4] is -0.645 (inactive).
`O=C1O[C@@H](c2ccccc2)[C@@H](c2ccccc2)N2[C@@H](c3ccc(O)cc3)[C@]3(C(=O)Nc4ccc(C#CC5(O)CCCCCC5)cc43)[C@@H](C(=O)NC[C@H](O)c3ccccc3)[C@H]12`: the composite z-score was 1.29 in [1]; -0.171 in [2]; 0.467 in experiment [3]; -0.174 in experiment [5]; 0.791 in experiment [6]; -0.568 in experiment [7]. The composite z-score in experiment [8] is -0.442; in experiment [9] it was -0.505; in [10], -0.357. Besides, in [4], the z-score is -0.55 (inactive).
Take `CC(C)(C)OC(=O)CC[C@]1(C(=O)NCC(O)CO)N=C(c2ccc(OCCCO)cc2)O[C@H]1c1ccccc1` (stereo not given in full): the composite z-score in experiment [1] is 0.835; in experiment [2] it was 1.1; in [3] it was 0.897; in [5], 0.57; in [6], 0.206; in experiment [7], -0.516. In addition, the composite z-score in [8] is -0.715; in experiment [9], -1.09; in [10], -0.0014. Further, in experiment [4], the z-score was -0.495 (inactive).
As to `[N-]=[N+]=Nc1ccccc1[C@@H]1OC(c2ccc(OCCCO)cc2)=N[C@]1(Cc1ccccc1)C(=O)NCC(O)CO` (stereo not given in full), the composite z-score in experiment [1] is 1.08; in experiment [2], 1.33; in experiment [3], 1.4; in experiment [5] it was 0.915; in [6], -0.216; in experiment [7], -0.433. In addition, the values for the composite z-score in [8], in experiment [9] and in experiment [10] were 0.18, -0.647 and 1.09, respectively. Further, in [4], the z-score is -1.37 (inactive).
For the compound `CC(C)Cc1ccc(CN2CC[C@@H](NC(=O)Nc3ccccc3)C2)cc1`, the composite z-score is 1.06 in [1]; -0.342 in [2]; -0.358 in experiment [3]; -0.62 in [5]; -0.274 in [6]; -0.301 in experiment [7]. Also, the composite z-score in experiment [8] was -0.496; in [9] it was 0.238; in [10], 0.692. Besides, in [4], the z-score was 2.68 (inactive).
As for `COc1ccc([Si](C)(C)[C@@H]2[C@@H](CC(=O)N(CCO)Cc3ccccc3)O[C@]3(C(=O)N(Cc4cccc(N5CCOC5=O)c4)c4ccccc43)[C@H]2C)cc1`, the composite z-score in experiment [1] was 1.07; in experiment [2], -0.178; in experiment [3], -0.29; in [5] it was 0.386; in experiment [6] it was 0.688; in experiment [7], 0.41. Also, the composite z-score was 0.468 in [8], 0.291 in experiment [9] and 0.523 in experiment [10]. The z-score in experiment [4] was -0.244 (inactive).
For the compound `Cc1cc(C)c(C(O)C2C=CC3C(=O)N(c4ccccc4)C(=O)C3N2Nc2ccc(C(C)C)cc2)c(C)c1` (stereo not given), the composite z-score in [1] was 0.68; in [2] it was 1.19; in [3], 1.08; in [5], 0.978; in experiment [6], 1.25; in experiment [7] it was -0.0206. For the same compound, the composite z-score in [8] is 0.818; in [9], -0.0403; in experiment [10] it was 0.202. Further, the z-score in [4] is -0.00156 (inactive).
For the compound `CC1=C([C@H](O)CCc2ccccc2)[C@H](CO)[C@@H]2C(=O)N(C)C(=O)[C@@H]2C1`, the composite z-score in [1] is 0.843; in experiment [2] it was -0.173; in experiment [3], -0.495; in experiment [5], 0.383; in experiment [6], 0.271; in experiment [7] it was 0.243. In addition, the composite z-score worked out at 0.491 in experiment [8], 0.446 in [9] and 0.162 in experiment [10]. In [4], the z-score is 0.626 (inactive).
Regarding `CCOC(=O)c1ccc(NC(=O)O[C@H]2[C@H](OC(=O)Nc3ccc4c(c3)OCO4)[C@@H](OC(=O)Nc3ccc4c(c3)OCO4)[C@@H](OC)O[C@@H]2CO)cc1`, the composite z-score in experiment [1] came out at 1.41; in experiment [2], 0.164; in [3], 0.157; in [5] it was 1.4; in [6], 1.33; in experiment [7], 0.308. Besides, the results for the composite z-score in [8], in experiment [9] and in experiment [10] were 1.49, 0.624 and 0.51, respectively. Moreover, the z-score in experiment [4] is -0.616 (inactive).
`CCC[C@@H]1C[C@@]1(CCC)[C@@H](NC(=O)OCc1ccccc1)c1ccc(-c2ccccc2)cc1`: the composite z-score in experiment [1] was -1.27; in [2] it was -0.163; in experiment [3], 0.565; in experiment [5] it was -0.933; in experiment [6], -1.74; in experiment [7], -1.1. Further, the values for the composite z-score in experiment [8], in experiment [9] and in experiment [10] were -0.644, -0.496 and 1.47, respectively. In addition, the z-score in experiment [4] was -3.43 (inactive).
In the case of `C=CCN1C(=O)[C@@]2(O[C@@H](CCn3cc([C@H](O)c4ccccc4)nn3)[C@H]([Si](C)(C)c3ccc(OC)cc3)[C@H]2C)c2cc(N3CCC3=O)ccc21`, the composite z-score in experiment [1] was 1.43; in experiment [2] it was 0.0289; in [3], 0.257; in experiment [5], 0.216; in [6] it was -0.0371; in [7], -0.0844. Besides, the composite z-score in experiment [8] is -0.296; in experiment [9], -0.0607; in [10] it was 0.289. Also, the z-score in experiment [4] was -0.429 (inactive).
Regarding `CCCCCCCCCCC(O)C1C=CC2C(=O)N(C)C(=O)C2N1NC(=O)OC(C)(C)C` (stereo not given), the composite z-score in [1] was 0.18; in experiment [2] it was -0.0906; in experiment [3] it was 0.0331; in [5], -0.737; in [6] it was 0.386; in experiment [7] it was -0.0167. Moreover, the results for the composite z-score in experiment [8], in experiment [9] and in experiment [10] were -0.112, -0.145 and 0.417, respectively. Besides, the z-score in experiment [4] is 11.3 (active).
As to `C=CCC(OC(C)=O)[C@@H]1[C@@H](N(Cc2cccc3ccccc23)C(=O)Cc2ccc(OC)cc2)c2cc(OCCCO)ccc2N1C(=O)c1ccc2ccccc2n1` (stereo not given in full), the composite z-score in experiment [1] was -0.316; in experiment [2], -0.0805; in experiment [3], 0.144; in experiment [5], 0.103; in experiment [6], -0.135; in experiment [7], 0.124. Also, the composite z-score in experiment [8] is 0.484; in experiment [9] it was -0.0462; in experiment [10], 1.33. Besides, the z-score in [4] is -0.326 (inactive).
As for `Cc1ccc(S[C@]2(C(=O)O)CC(=O)N(Cc3cc(C(F)(F)F)cc(C(F)(F)F)c3)[C@@H]2c2ccc(CO)cc2)cc1`, the composite z-score is 1.2 in [1]; 0.326 in experiment [2]; 1.14 in [3]; -1.65 in experiment [5]; -1.03 in experiment [6]; -1.89 in experiment [7]. Besides, the composite z-score in [8] was -1.92; in experiment [9], -2.26; in [10], -0.131. Further, in experiment [4], the z-score is -0.262 (inactive).
Take `COc1ccc(-c2nc(-c3ccccc3)c3c(c2C)CO[Si]3(C(C)C)C(C)C)cn1`: the composite z-score in experiment [1] is -0.18; in [2], -0.0958; in experiment [3], -0.505; in [5], 0.984; in [6], 0.729; in experiment [7], -0.0277. The figures for the composite z-score in experiment [8], in experiment [9] and in [10] were 0.446, 0.125 and 0.468, respectively. In addition, the z-score in experiment [4] was 0.0313 (inactive).
`CN(C)c1ccc(C(O)C2C=CC3C(=O)N(c4ccccc4)C(=O)C3N2Nc2ccc([N+](=O)[O-])cc2)cc1` (stereo not given): the composite z-score in experiment [1] stood at 1.53; in experiment [2], 0.604; in experiment [3] it was 1.16; in experiment [5], 0.704; in [6], 1.29; in [7] it was 0.332. For the same compound, the composite z-score is 0.974 in [8], -0.204 in experiment [9] and 1.4 in experiment [10]. In [4], the z-score was -0.0025 (inactive).

The values are drawn from PubChem BioAssay.
